Results on 30 compounds are retold here after PubChem BioAssay (NCATS).

The structures appear in SMILES notation. Records with an inconclusive call do not appear. Values without a mark were called inactive. The call rests on the fitted dose curve; in most records, active means well fitted cell-killing curve with a large enough effect; inconclusive means small, poorly fitted or top-dose-only effect; inactive means flat fitted curve, though single readings scatter.
On the % scale 0 is the no-effect control and ±100 the full control effect.

The nature of this assay: Cell Viability - LYMP2-021 (AID 974). Further: nearly all actives have a fitted effect of over 55% in size. To be noted: LYMP2-021 lymphoblastoid cells viability; series mostly up to 92.2 µM; activity change, negative = cytotoxicity: at the top concentration. In short, it runs like this:
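AC50 values come from Hill-equation fits to CellTiter-Glo luminescence (ATP content), read after 24 hour compound exposure at 37 C of 2500 LYMP2-021 lymphoblastoid cells/well; tetraoctylammonium bromide as positive control.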
For the compound `CCC/C=N/O`, the “activity change, negative = cytotoxicity” value is 3.2%.
`Cc1cnc[nH]1`: the “activity change, negative = cytotoxicity” value was -1.82%.
The value for `COc1c(C(C)(C)C)cc([N+](=O)[O-])c(C)c1[N+](=O)[O-]` was -0.22%.
As to `ClCCOCOCCCl`, the “activity change, negative = cytotoxicity” value is -3.81%.
Consider `CC12CC1(C)C(=O)N(c1cc(Cl)cc(Cl)c1)C2=O` (stereo not given), for which the “activity change, negative = cytotoxicity” value is -8.22%.
The value for `CC(C)(Cl)[N+](=O)[O-]` was -1.93%; that for `Cl/C=C/Cl` was 0.204%.
With `CCCCOCC1CO1` (stereo not given), the “activity change, negative = cytotoxicity” value is -8.14%.
The value for `O=C(O)c1cccc(Cl)c1` was 0.039%; that for `C1CC2OC2CC1C1CO1` (stereo not given) was -4.21%.
Take `Brc1cccc(-c2ccccc2)c1`: the “activity change, negative = cytotoxicity” value was -2.19%.
The value for `Oc1c(Cl)cccc1Cl` was 0.663%.
For `CCNCC`, the “activity change, negative = cytotoxicity” value was -2.27%.
The value for `CC(C)C#N` was -3.69%; that for `Cl/C=C\Cl` was -2.27%.
The value for `c1ccc2c(c1)CCNC2` was 1.69%; that for `N#CCCC#N` was -3.46%.
The value for `Cc1ccccc1[N+](=O)[O-]` was -3.41%; that for `OCCBr` was -1.04%.
On to `CC(C)(C)C(O)(CCc1ccc(Cl)cc1)Cn1cncn1` (stereo not given), for which the “activity change, negative = cytotoxicity” value is -13.2%.
Take `N#CCCCCC#N`: the “activity change, negative = cytotoxicity” value was -1.43%.
The value for `CN=C=O` was 2.91%.
Turning to `c1ccc(C2CO2)cc1` (stereo not given), the “activity change, negative = cytotoxicity” value was -3.53%.
The value for `CCCCCC[N+](=O)[O-]` was -0.17%; that for `COc1ccc(C=O)cc1` was 2.91%.
For `Nc1ccc(Cl)c(Cl)c1`, the “activity change, negative = cytotoxicity” value was -3.8%.
The value for `CC(=O)[O-].CC(=O)[O-].CC(=O)[O-].[Cr+3]` was -3.38%; that for `CC(=O)CCC(C)=O` was -1.58%; that for `C=CC(=O)OCC(CC)CCCC` (stereo not given) was 0.903%.
For `CC(C#N)CCC#N` (stereo not given), the “activity change, negative = cytotoxicity” value is -1.79%.
